# Most compounds without a hit are left out; they make up all but 3.2% or so of the library.
# EWS-Fli inh – inhibitors of EWS/Fli oncoprotein transcriptional activity | A673 NR0B1-luciferase reporter, viability-normalised | inhibition, % at 12.6 µM | hit rate 0.67% among 350,000;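 active means mean inhibition of at least 50% after viability correction, with every replicate also passing that limit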;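 further: firefly luciferase signal divided by Alamar Blue viability fluorescence both relative to DMSO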
# PAX8 reporter – inhibitors of PAX8 transcriptional activity in RMG-I cells; RMG-I TPO-luciferase reporter, SteadyGlo, 24 h; inhibition, % at 12.6 µM; hit rate 1.2% among 360,000;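 active means mean replicate inhibition at least 60% with every replicate also reaching 60%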;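 further: luciferase light reporting Pax8 driven TPO promoter activity; plate controls were median of neutral control wells for no effect and mitoxantrone controls for full effect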
# TWEAK Fn14 block – inhibitors of TWEAK-Fn14 interaction signaling. TWEAK-stimulated Fn14 reporter cells, luciferase luminescence, 8 h. inhibition, % at 10 µM. hit rate 2% among 360,000; in the data active means inhibition above about 50%
# LMP1 NFkB inh – inhibitors of Epstein-Barr LMP1-induced NF-kappaB reporter. LMP1-induced NF-kappaB luciferase reporter cells, luminescence. inhibition, % at 12.5 µM. hit rate 0.69% among 350,000; in the data active means inhibition above about 41%;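 further: 0% = neutral control wells and 100% = reference inhibitor control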
# TROY signal inh – blocks TROY-dependent signaling in reporter cells; Q293 LMP1-TROYcd NF-kB luciferase reporter, 4 h; inhibition, % at 10 µM; hit rate 0.98% among 360,000; AID 1347056;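 active means compounds whose plate-normalised and pattern-corrected inhibition of the luciferase reporter signal at the single screening dose is 50% or more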
# LGR2 antag – inhibitors of bursicon-induced Drosophila LGR2 receptor cAMP signaling | HEK293 LGR2, CRE-luciferase, bursicon-stimulated, 4 h | inhibition, % at 9.99 µM | hit rate 0.35% among 380,000;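 active means drop in luminescence signal, shown as inhibition above about 50% in the replicate tests, limit read from the data, passing the limit was not always enough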;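 further: agonist challenge used bursicon conditioned medium at about half maximal strength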
# * = called active by the depositor; ? = inconclusive; · = no result given.
SMILES,EWS-Fli inh,PAX8 reporter,TWEAK Fn14 block,LMP1 NFkB inh,TROY signal inh,LGR2 antag
Cc1ccc(Nc2nc(CSc3nnc(-c4ccc(F)cc4)n3C)cs2)cc1,-12,-98,64*,-34,59*,-48
CC(=O)C(Cc1ccccc1)NC(=O)CCl (stereo not given),14,19,8,-10,-24,2
COc1ccccc1NC1=C(N2CCCCC2)C(=O)c2ccccc2C1=O,·,·,67*,4,58*,·
Oc1ccc(CN2CCN(c3ccccc3)CC2)c2cccnc12,·,·,-53,19,20,18
Cc1ccc(Cn2c(N)c(S(=O)(=O)c3cccs3)c3nc4ccccc4nc32)cc1,·,23,46,1,63*,·
COc1ccc(C(=O)NC2CC2)cc1OC1CCN(Cc2cnn(C)c2C)CC1,·,-20,-16,-1,-13,22
Cc1ccc(S(=O)(=O)N2CCC(C(=O)NCCCn3ccnc3)CC2)cc1,5,-4,2,-4,11,-1
CCCC(=O)Nc1ccc2c(c1)OC[C@H](C)N(C(=O)c1ccncc1)C[C@H](C)[C@@H](OC)CN(C)C2=O,-11,-7,·,·,·,-7
Cc1ccc2nc(NC(=O)c3ccccn3)sc2c1,84*,72*,98*,82*,86*,103*
CN1OC[C@@H]2CN(C(=S)Nc3cc(C(F)(F)F)cc(C(F)(F)F)c3)[C@H](c3ccccc3Br)C[C@@H]21,10,84*,·,·,·,8
COc1ccc(CN(C)C(=O)c2cc(S(=O)(=O)Nc3ccccc3F)ccc2C)c(OC)c1,0,6,53*,·,-19,3
COc1ccc(NC(=O)Nc2ccc3c(c2)C(=O)N([C@H](C)CO)C[C@H](C)[C@H](CN(C)Cc2ccc(C(F)(F)F)cc2)OCCCC[C@@H](C)O3)cc1,-1,50,·,·,·,-5
C[C@@H]1CN([C@H](C)CO)C(=O)c2cc(C3=CCCC3)cnc2O[C@@H]1CN(C)C(=O)c1cccnc1,-4,-1,·,·,·,6
Cc1ccc(C(=O)c2sc(Nc3ccccc3)c(C#N)c2N)cc1,·,30,17,-6,4,-20
COc1ccc(C(=O)NNC(=S)NC(=O)/C=C/c2cccs2)cc1,2,8,-19,13,6,29
COCC(=O)N1C[C@@H](C)[C@H](OC)CN(C)C(=O)c2cc(NC(=O)c3ccc(-c4ccccc4)cc3)ccc2OC[C@H]1C,6,22,·,·,·,5
COC(=O)C1=C(C)N(Cc2cccc(C(F)(F)F)c2)C(=NCc2ccc(C(F)(F)F)cc2)NC1c1ccccc1 (stereo not given),52*,19,·,·,·,15
Cc1ccc(NC(=O)c2ccc3c(=O)n4c(nc3c2)CCCCC4)nc1,-53,-78,-9,-4,-63,-33
C=C1CCc2c([nH]c3ccc(OCC(C)C)cc23)C1=O,?,111*,2,9,-17,8
CCCNC(=O)[C@H]1[C@H](CO)[C@H]2Cn3c(cccc3=O)[C@H]2N1C(=O)CC1CC1,6,-4,·,·,·,6
c1csc(CNc2ncnc3ccc(-c4ccoc4)cc23)c1,-9,-5,88*,?,55*,45
Cc1ccccc1N1Cc2ccccc2C1=O,-4,5,2,0,19,-22
CCOC(=O)/C(C#N)=C\c1cc(C)n(-c2ccccc2)c1C,·,-211,81*,-27,79*,·
O=C(C[C@H]1CC[C@H]2[C@@H](COC[C@@H](O)CN2Cc2ccc3c(c2)OCO3)O1)Nc1ccc(-c2ccccc2)cc1,17,87*,·,·,·,16
CCCCn1c(NC(=O)c2ccccc2)c(C#N)c2nc3ccccc3nc21,·,·,64*,11,68*,·
SMILES,EWS-Fli inh,PAX8 reporter,TWEAK Fn14 block,LMP1 NFkB inh,TROY signal inh,LGR2 antag
O=c1[nH]cnc2c1ncn2[C@@H]1O[C@H](CO)[C@@H](O)[C@H]1O,-8,-10,-22,80*,5,-8
COc1ccc(C(=O)SC2=NCCS2)cc1,2,·,54*,2,34,-5
CCOC(=O)c1nn(-c2ccc3c(c2)CCN3C(C)=O)cc1O,-7,·,65*,13,20,46
COCC#Cc1ccc2c(c1)O[C@@H](CN(C)C(=O)C1CCC1)[C@@H](C)CN([C@@H](C)CO)S2(=O)=O,14,·,·,·,·,0
COc1ccc(-c2ccc([C@@H]3[C@H](CO)N4CCCCN(C(=O)NC(C)C)C[C@@H]34)cc2)cc1,-13,-24,·,·,·,-17
O=C(C1CCCCC1)N1CC(=O)N2[C@@H](CO)[C@@H](c3ccc(Br)cc3)[C@@H]2C1,-4,-3,·,·,·,11
CCOC(=O)C1=CN(Cc2cccc(-c3cccnc3)c2)S(=O)(=O)N(C)C1C (stereo not given),-7,101*,21,3,11,-10
Cc1ccc(NC(=O)c2cnc(N3CCN(c4ccccn4)CC3)c3ccccc23)c(Br)c1,23,38,93*,29,68*,34
COc1ccc2c3c(n(C)c2c1)[C@@H](CO)N(C(C)=O)CC31CCN(C(=O)Nc2ccc(F)cc2)CC1,21,·,·,·,·,2
CCOC(=O)C1=C(C)NC(=O)NC1c1ccc(OC(=O)c2ccco2)cc1 (stereo not given),·,·,-24,2,22,·
CN1CCN(c2ccc(-c3cc(NC=O)c4ncc(-c5ccc(F)c(Cl)c5)n4c3)cc2)CC1,-44,-74,-24,·,51*,-30
Brc1ccc2nc(-c3c[nH]c4ccccc34)cn2c1,-86,-153,-10,-103,-39,-18
OCc1cc(C(O)CNCCCCCCOCCCCc2ccccc2)ccc1O (stereo not given),18,14,-4,55*,11,1
COC(=O)C1=CN(c2ccc(OC)cc2OC)C(N)=C(C#N)C1c1cccc([N+](=O)[O-])c1 (stereo not given),57*,28,·,·,·,-12
CNC[C@H]1OCCCC[C@@H](C)Oc2ccc(N)cc2C(=O)N([C@@H](C)CO)C[C@H]1C,-2,1,·,·,·,-16
CN1CCN(c2ccc(S(=O)(=O)N3CCCCC3)cc2NC(=O)/C=C/c2ccc(Cl)c([N+](=O)[O-])c2)CC1,15,88*,4,-3,7,0
Cc1cccc(C)c1N1CCN(C(c2cc3ccccc3o2)c2nnnn2C(C)(C)C)CC1 (stereo not given),·,·,53*,·,27,·
COc1cccc(/C=N/Nc2nc3ccccc3[nH]2)c1O,-56,9,24,83*,-17,-41
N#C/C(=N\Nc1ccccc1)C(N)=S,-10,-4,30,22,31,26
COc1ccccc1S(=O)(=O)N[C@@H]1CC[C@@H](CC(=O)NCc2cc(F)cc(F)c2)O[C@@H]1CO,25,-14,·,·,·,-10
COC(=O)c1cc(NC(=O)c2cccnc2)cc(C(=O)OC)c1,4,-1,-4,3,-27,-5
CC(C)(C)S(=O)N1Cc2cc(C(=O)NCCCN3CCOCC3)nc(-c3cccc(C#CCC4CCCC4)c3)c2[C@@H]1CCO (stereo not given in full),21,82*,·,·,·,5
